Compounds without any hit were thinned out: in the full panel of roughly 83,000, 20% have a hit.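 Values shown are percent growth following 48 h exposure of cells in 96-well plates to a single concentration of compound; below 10 was considered active.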 Unmarked numbers belong to inactive results. Activity calls are given as the source filed them.
The compounds below were run on HL-60(TB) leukemia (assay: NCI-60 one-dose screen, 48 h (100 = growth as untreated, 0 = no growth, -100 = all killed)). Settings: 10 µM unless noted.

Question: O=C(O)Cn1ccc2ccccc21 was tested. Which growth did it give?
Answer: The growth was 104%.

Question: Which growth does the source give for CSc1ccc(N2C(=N)C(=S)N(c3ccc(C)cc3)C2=O)cc1 here?
Answer: The growth was 101%.

Question: How did the growth turn out when Cn1cc(-c2noc(C(=O)c3cn(C)c4ncccc34)n2)c2ccccc21 was run?
Answer: The growth was 98.6%.

Question: CCN(CC)Cc1cc(Nc2c3ccccc3nc3cc(Cl)ccc23)ccc1O was tested. Which growth did it give?
Answer: The growth was -37.5% (active).

Question: With COc1cc(/C=C(/c2ccccc2)[N+](=O)[O-])c(OC)c2c1OCO2 as the compound, how does the growth read?
Answer: Its growth is -23% (active).

Question: Which growth does the source give for S=C1SCN(CCc2ccccc2)CN1CCc1ccccc1 here?
Answer: Its growth is 89.7%.

Question: With COc1cc(/C=C/c2cc(/C=C/c3ccc(O)c(OC)c3)n(C(N)=O)n2)ccc1O as the compound, how does the growth read?
Answer: Its growth is -25.1% (active).

Question: For COC(=O)c1ccc2cc(OC)c(OC)cc2c1, which growth is on record?
Answer: Its growth is 94.8%.

Question: For Nc1ccc2cc(Br)c3ccccc3c2c1, which growth is on record?
Answer: Its growth is 45.6%.

Question: Which growth does the source give for O=C1Nc2ccccc2C12Nc1cc(Cl)ccc1S2 (stereo not given) here?
Answer: The growth was 71.6%.

Question: With CCCCNNC(=O)c1ccc(Br)cc1 as the compound, how does the growth read?
Answer: The growth was 18.3%.

Question: NC(=S)N/N=C\c1nccc2c(C(F)(F)C(F)(F)C(F)(F)F)cccc12 was tested. Which growth did it give?
Answer: Its growth is -49.4% (active).

Question: How did the growth turn out when Cc1ccc(C(=O)Nc2cccc(C#Cc3cccc4[nH]nc(N)c34)c2)cc1C(F)(F)F was run?
Answer: The growth was 19.2%.

Question: Which growth does the source give for Cc1ccc(C(=O)/C=C/c2ccccc2)s1 here?
Answer: The growth was 97.1%.

Question: O=C1Nc2ccccc2/C1=N/N=C/c1c[nH]c2ccccc12 was tested. Which growth did it give?
Answer: The growth was 86.2%.

Question: CCCCCCCCCCCC[n+]1ccc(CCCCCCCCC)cc1 was tested. Which growth did it give?
Answer: Its growth is -53.3% (active).

Question: With CCOC(=O)C(C(=O)OCC)C(c1ccccc1)N1CCN(c2ccccc2)CC1 (stereo not given) as the compound, how does the growth read?
Answer: The growth was 97.7%.

Question: With Cc1cc2cc3cc(C)c(N(C)C)cc3[n+](C)c2cc1N(C)C as the compound, how does the growth read?
Answer: The growth was 47%.

Question: For Clc1ccc(-c2nc(-c3cccs3)no2)cc1, which growth is on record?
Answer: Its growth is 108%.

Question: Which growth does the source give for CC1(C)[C@@H](O)CC[C@]2(C)[C@H]3CC[C@@H]4[C@H]5[C@H](c6cn(-c7ccccc7)nn6)CC[C@]5(CO)CC[C@@]4(C)[C@]3(C)CC[C@@H]12 here?
Answer: The growth was 74.8%.

Question: Which growth does the source give for CC[C@H]1OC(=O)[C@H](C)[C@@H](O[C@H]2C[C@@](C)(OC)[C@@H](O)[C@H](C)O2)[C@H](C)[C@@H](O[C@@H]2O[C@H](C)C[C@H](N(C)C)[C@H]2O)[C@](C)(O)C[C@H](C)CN(C)[C@H](C)[C@@H](O)[C@]1(C)O here?
Answer: The growth was 89.9%.

Question: COc1ccc2c(c1)nc(N)c1c3cccnc3cn21 was tested. Which growth did it give?
Answer: Its growth is 14.9%.

Question: For Cc1ccc(CC(=O)O)c(C)c1, which growth is on record?
Answer: The growth was 98%.

Question: With Cc1ccc(NC(=O)c2nc(S(C)=O)oc2-c2ccc(F)cc2)cc1Nc1nccc(-c2cccnc2)n1 (stereo not given) as the compound, how does the growth read?
Answer: Its growth is 47.3%.

Question: COc1ccc(Oc2ccc(/C=C/C(=O)c3ccc(OC)c(OC)c3)cc2)cc1 was tested. Which growth did it give?
Answer: Its growth is -61.4% (active).

Question: For COc1cc2c(cc1OC(C)=O)C(=O)CCCC2, which growth is on record?
Answer: Its growth is 143%.

Question: For Cc1c(C)c2c(c(C)c1OC(=O)CCC(=O)[O-])CCC(C)(CCCCCCCCCCC[P+](c1ccccc1)(c1ccccc1)c1ccccc1)O2 (stereo not given), which growth is on record?
Answer: Its growth is -35.2% (active).

Question: For Clc1ccc(-c2n[nH]c3c2Cc2ccccc2-3)cc1Cl, which growth is on record?
Answer: Its growth is 100%.

Question: For C=CCNc1ccccc1, which growth is on record?
Answer: The growth was 125%.

Question: For CCN1CCN(c2ccc(NC(=O)Nc3nc4ccc(-c5ccccc5OC)cc4s3)cc2)CC1, which growth is on record?
Answer: The growth was -74.1% (active).

Question: For Nc1ccc(N=Nc2ccccc2)c2cc(S(=O)(=O)O)ccc12, which growth is on record?
Answer: The growth was 103%.

Question: How did the growth turn out when CC1=NOC(=O)/C1=C\c1ccc(O)cc1 was run?
Answer: Its growth is 105%.

Question: O=[N+]([O-])c1ccc(C2CC(c3ccccc3)=Nc3ccccc3S2)cc1 (stereo not given) was tested. Which growth did it give?
Answer: The growth was 36.1%.

Question: COc1cc2c(c(OC)c1OC)-c1ccc(NNC(N)=S)c(=O)cc1[C@@H](NC(C)=O)CC2 was tested. Which growth did it give?
Answer: The growth was -13.9% (active).

Question: How did the growth turn out when COc1ccc([C@@H]2[C@@H](Cl)C(=O)N2c2cc(OC)c(OC)c(OC)c2)cc1C was run?
Answer: The growth was -30.3% (active).

Question: With O=C(N/N=C/c1ccc(Cl)cc1)c1ccc(Cc2n[nH]c(=O)c3cccnc23)cc1 as the compound, how does the growth read?
Answer: Its growth is 100%.

Question: How did the growth turn out when COc1ccc(-n2nnc3c(sc4ccccc43)c2=O)cc1 was run?
Answer: The growth was 94.6%.

Question: With COc1cc2c(cc1-c1c(C)noc1C)ncc1nc(CN3CCOCC3)n([C@H](C)COC(F)F)c12 as the compound, how does the growth read?
Answer: The growth was 21.7%.

Question: How did the growth turn out when CC1(C)NCCC[C@]2(C)[C@H]3CC=C4[C@@H]5C[C@](C)(COC(=O)c6ccccc6C(=O)O)CC[C@]5(C)CC[C@@]4(C)[C@]3(C)CC[C@@H]12 was run?
Answer: The growth was 65.3%.

Question: O=C(C[C@@]1(O)C(=O)Nc2c(Cl)ccc(Cl)c21)c1ccc(C2CC2)cc1 was tested. Which growth did it give?
Answer: Its growth is -17.8% (active).

— PubChem BioAssay (NCI)
